# Results as given in PubChem BioAssay (NCATS).
# “And” between values parts separate entries of the source, which are not always exact repeats. Equal entries are not always repeated. Results filed as inconclusive are left out. The source made the active and inactive calls. The call rests on the fitted dose curve; in most records, active means well fitted cell-killing curve with a large enough effect in the repeat runs; inconclusive means weak or mixed curves; inactive means flat fitted curve, though single readings scatter.
# Experiment: qHTS assay for small molecule agonists of the antioxidant response element (ARE) signaling pathway measured by Nrf2-dependant transcriptional activity - cell viability counter screen (AID 720653)
# Settings: ARE-bla HepG2 viability, CellTiter-Glo ATP luminescence, 16 h; stronger effect = lower value
# Procedure, shortened: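 Cytotoxicity counter screen: intracellular ATP quantified by CellTiter-Glo luminescence in the same ARE-bla HepG2 plates, after 16 h compound exposure and a 2 h beta-lactamase substrate step.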
# On the % scale 0 is the no-effect control and ±100 the full control effect.
row,SMILES,max response
1,CCCCCCC=O,14.6% (inactive)
2,CCC(C)(C)OC,-14.5% (inactive)
3,CCCCOCCOCCOCCCC,10.5% (inactive)
4,c1ccc(Nc2ccccc2)cc1,-1.43% (inactive) and -3.7% (inactive)
5,COC(=O)CS,-0.555% (inactive)
6,Cc1ccco1,-4.14% (inactive)
7,CCCCCCCN,-1.43% (inactive)
8,ClCCl,8.53% (inactive)
9,CCCCC(=O)N(C)C,-1.17% (inactive)
10,CCNS(=O)(=O)c1ccc(C)cc1,-1.66% (inactive)
11,Cc1ccc(Br)cc1,-9.09% (inactive)
12,C=C(C)OC(C)=O,7.41% (inactive)
13,CCCC(Cl)CCCC(Cl)CCC(Cl)CCC(Cl)CCC(Cl)CCCC(Cl)CCC (stereo not given),-6.05% (inactive)
14,OC(CCl)CCl,16.1% (inactive)
15,CCC=O,-3.76% (inactive)
16,CCCCN(CCO)CCCC,-4.16% (inactive)
17,CCCCC(C=O)CC (stereo not given),4.13% (inactive)
18,Nc1ccccc1S(=O)(=O)O,-0.944% (inactive)
19,O=C1C=CCCC1,4.99% (inactive)
20,CCOCCOCC,5.13% (inactive)

row,SMILES,max response
1,Cc1ccc(C#N)cc1,4.38% (inactive)
2,O=C(Cl)c1c(Cl)cccc1Cl,10.8% (inactive)
3,Cc1ccc(C)o1,-12.8% (inactive)
4,C=CC(=O)OCCCC,-3.72% (inactive)
5,CC(C)C(C)C,-1.72% (inactive)
6,CCCCC(CC)COCC1CO1 (stereo not given),-19% (inactive)
7,C=C(C)C(N)=O,-10.7% (inactive)
8,CC(=O)Nc1ccc(C)cc1,2.3% (inactive)
9,CCCC(C)CO (stereo not given),13.6% (inactive)
10,O=[N+]([O-])c1ccc(Cl)cc1Cl,-19.5% (inactive)
11,Cc1ccccc1C(=O)O,0.515% (inactive)
12,Cc1ccc2ncccc2c1,5.85% (inactive)
13,C=C(C)C(=O)OC,4.29% (inactive)
14,COc1ccc(N)c(C)c1,-1.87% (inactive)
15,Cc1c(N)cccc1[N+](=O)[O-],12.6% (inactive)
16,O=Cc1ccccc1Cl,-4.5% (inactive)
17,O=C(O)c1cccc(Cl)c1Cl,3.31% (inactive)
18,O=[N+]([O-])c1c(Cl)cc(Cl)cc1Cl,-2.01% (inactive)
19,C(=C/c1ccccc1)/c1ccccc1,5.32% (inactive)
20,Cc1ccc(Cl)cc1N,6.01% (inactive)
